Measured values taken from PMC5540273 (PLoS ONE, 2017).

Tested on: CSNK1E
Conditions: concentration: 1 μM, replicates: in singlicate; n = 1
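Note: KINOMEscan kinase panel screen.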

SMILES	%Inh
COc1ccc(NC(=O)Nc2ccc(C)c(-c3ccc(C(=O)Nc4ccncc4)cc3)c2)cc1 [GSK1398475]	36%
Clc1ccc(-c2cc(-c3c[nH]nc3-c3ccccn3)ccn2)cc1 [GW681251]	33%
CC(C)(C)OC(=O)NC1CCCN(c2cc(-c3ccc4c(N)n[nH]c4c3)nc(N)n2)C1 (stereo not drawn) [GSK2286096]	18%
CSc1ccc(NC2=C(c3ccccc3Cl)C(=O)NC2=O)cc1 [SB-342411]	19%
COC(=O)c1cccc(NC(=O)NCCNc2ccnc(Nc3ccc(F)cc3)n2)c1 [GSK1379883]	29%
Fc1cccc(COc2ccc(Nc3ncnc4sc(-c5ccc[nH]5)cc34)cc2Cl)c1 [GW707818]	8%
c1ccc(-c2ccc3c(-c4ccnc(Nc5ccc6c(c5)OCCO6)n4)cnn3n2)cc1 [GW818941]	0%
Fc1cccc(COc2ccc(Nc3ncnc4cc[nH]c34)cc2Cl)c1	10%
COc1cc2c(Nc3cccc(NC(=O)c4ccccc4)c3)ncnc2cc1OCCCN1CCOCC1 [GSK223810]	54%
COc1ccc(NC(=O)c2ccc(-c3cc(-c4nnc(C)o4)ccc3C)cc2)cc1 [GW595885]	0%
Cl.Fc1ccccc1COc1ccc(Nc2ncnc3ccc(-c4nnc(C(F)(F)F)o4)cc23)cc1Cl [GW424170]	22%
CNc1nccc(-c2c(-c3ccc(F)cc3)ncn2CCCN2CCOCC2)n1 [SB-222516]	19%
Cc1cc(N2CCC(NS(=O)(=O)c3ccc(F)cc3)CC2)nc(Nc2cccc(C#N)c2)n1.O=C(O)C(F)(F)F [GSK1653537]	52%
Cn1ccc2ncnc(Oc3ccc(NC(=O)Nc4cccnc4)c(Cl)c3)c21	0%
O=C(c1ccc(-c2cc(-c3c[nH]nc3-c3ccccn3)ccn2)cc1)N1CCCC1 [GW792479]	30%
Nc1nc(-c2ccc3c(N)n[nH]c3c2)cc(N2CCC[C@@H](C(=O)Nc3ccccc3)C2)n1.O=C(O)C(F)(F)F.O=C(O)C(F)(F)F [GSK2288359]	15%
Cl.Cl.c1ccc(-c2cc3ccncc3cc2OC2CCNCC2)cc1 [GSK1122999]	41%
Fc1ccc(-c2ncn(CCCNCc3ccccc3)c2-c2ccncc2)cc1	98.3%

SMILES	%Inh
CCn1c(-c2ccncc2)nc2cnccc21 [SB-735216]	0%
C[C@H]1CC[C@@H](C(=O)Nc2ccccc2)CN1c1cc(-c2ccc3c(N)n[nH]c3c2)nc(N)n1 [GSK2283293]	7%
NC(=O)c1sc(-n2cnc3ccccc32)cc1OCc1ccccc1F [GSK1024306]	20%
Cl.Cn1ccc(-c2cccc(Nc3ccnc4cc(-c5nccs5)ccc34)c2)n1 [GW525701]	21%
FC(F)(F)c1cc(Nc2nccc(-c3c(-c4ccc(Cl)cc4)nn4ncccc34)n2)ccc1Cl [GW829351]	79%
N#Cc1ccc(Oc2ccc(Nc3ncnc4cc[nH]c34)cc2Cl)cc1	7%
OCCOCCn1ccc2ncnc(Nc3ccc(Oc4cccc(Cl)c4)c(Cl)c3)c21	0%
Fc1cccc(COc2ccc(Nc3ncnc4nn5ccccc5c34)cc2Cl)c1 [GW689066]	14%
Nc1nc(-c2ccccn2)c(-c2ccnc3ccccc23)s1 [GW548057]	79%
CCCc1ccc(S(=O)(=O)NC2CCN(c3ccnc(Nc4ccc(OC)cc4)n3)C2)cc1 (stereo not drawn) [GSK1379737]	19%
Cc1ccc(O)cc1Nc1cc(C(F)(F)F)nc2ccc(-c3ccncc3)cc12 [GW630823]	0%
CNc1nccc(-c2c(-c3ccc(F)cc3)ncn2C2CCN(C)CC2)n1 [SB-222903]	99.5%
Nc1nc(-c2cccnc2)c(-c2ccnc3ccccc23)s1 [GW684083]	71%
O=C(Nc1ccccc1)Nc1ccc(Oc2ccc3nccn3n2)cc1	1%
CC(C)(C)c1ccc(-n2cnc3c(N)ncnc32)cc1 [SKF-97263]	18%
Cc1ccc(NC(=O)c2cccc(C#N)c2)cc1-c1ccc(C(=O)Nc2ccncc2)cc1 [GSK1398463]	29%
Cc1ccc(C)c(NC(=O)NCCNc2ccnc(Nc3ccc(F)cc3)n2)c1 [GSK1379878]	33%
Nc1nccc2scc(-c3ccc4c(c3)CCN4C(=O)Cc3cc(F)ccc3F)c12 [GSK2587663]	62%

Tested on: CSNK1G1
Conditions: concentration: 1 μM, replicates: in singlicate; n = 1

SMILES	%Inh
COc1ccc(NC(=O)Nc2ccc(C)c(-c3ccc(C(=O)Nc4ccncc4)cc3)c2)cc1 [GSK1398475]	6%
Clc1ccc(-c2cc(-c3c[nH]nc3-c3ccccn3)ccn2)cc1 [GW681251]	0%
CC(C)(C)OC(=O)NC1CCCN(c2cc(-c3ccc4c(N)n[nH]c4c3)nc(N)n2)C1 (stereo not drawn) [GSK2286096]	24%
CSc1ccc(NC2=C(c3ccccc3Cl)C(=O)NC2=O)cc1 [SB-342411]	16%
COC(=O)c1cccc(NC(=O)NCCNc2ccnc(Nc3ccc(F)cc3)n2)c1 [GSK1379883]	0%
Fc1cccc(COc2ccc(Nc3ncnc4sc(-c5ccc[nH]5)cc34)cc2Cl)c1 [GW707818]	0%
c1ccc(-c2ccc3c(-c4ccnc(Nc5ccc6c(c5)OCCO6)n4)cnn3n2)cc1 [GW818941]	1%
Fc1cccc(COc2ccc(Nc3ncnc4cc[nH]c34)cc2Cl)c1	18%
COc1cc2c(Nc3cccc(NC(=O)c4ccccc4)c3)ncnc2cc1OCCCN1CCOCC1 [GSK223810]	13%
COc1ccc(NC(=O)c2ccc(-c3cc(-c4nnc(C)o4)ccc3C)cc2)cc1 [GW595885]	0%
Cl.Fc1ccccc1COc1ccc(Nc2ncnc3ccc(-c4nnc(C(F)(F)F)o4)cc23)cc1Cl [GW424170]	0%
CNc1nccc(-c2c(-c3ccc(F)cc3)ncn2CCCN2CCOCC2)n1 [SB-222516]	4%
Cc1cc(N2CCC(NS(=O)(=O)c3ccc(F)cc3)CC2)nc(Nc2cccc(C#N)c2)n1.O=C(O)C(F)(F)F [GSK1653537]	27%
Cn1ccc2ncnc(Oc3ccc(NC(=O)Nc4cccnc4)c(Cl)c3)c21	0%
O=C(c1ccc(-c2cc(-c3c[nH]nc3-c3ccccn3)ccn2)cc1)N1CCCC1 [GW792479]	9%
Nc1nc(-c2ccc3c(N)n[nH]c3c2)cc(N2CCC[C@@H](C(=O)Nc3ccccc3)C2)n1.O=C(O)C(F)(F)F.O=C(O)C(F)(F)F [GSK2288359]	8%
Cl.Cl.c1ccc(-c2cc3ccncc3cc2OC2CCNCC2)cc1 [GSK1122999]	14%
Fc1ccc(-c2ncn(CCCNCc3ccccc3)c2-c2ccncc2)cc1	5%

SMILES	%Inh
CCn1c(-c2ccncc2)nc2cnccc21 [SB-735216]	6%
C[C@H]1CC[C@@H](C(=O)Nc2ccccc2)CN1c1cc(-c2ccc3c(N)n[nH]c3c2)nc(N)n1 [GSK2283293]	7%
NC(=O)c1sc(-n2cnc3ccccc32)cc1OCc1ccccc1F [GSK1024306]	0%
Cl.Cn1ccc(-c2cccc(Nc3ccnc4cc(-c5nccs5)ccc34)c2)n1 [GW525701]	5%
FC(F)(F)c1cc(Nc2nccc(-c3c(-c4ccc(Cl)cc4)nn4ncccc34)n2)ccc1Cl [GW829351]	0%
N#Cc1ccc(Oc2ccc(Nc3ncnc4cc[nH]c34)cc2Cl)cc1	8%
OCCOCCn1ccc2ncnc(Nc3ccc(Oc4cccc(Cl)c4)c(Cl)c3)c21	0%
Fc1cccc(COc2ccc(Nc3ncnc4nn5ccccc5c34)cc2Cl)c1 [GW689066]	0%
Nc1nc(-c2ccccn2)c(-c2ccnc3ccccc23)s1 [GW548057]	11%
CCCc1ccc(S(=O)(=O)NC2CCN(c3ccnc(Nc4ccc(OC)cc4)n3)C2)cc1 (stereo not drawn) [GSK1379737]	0%
Cc1ccc(O)cc1Nc1cc(C(F)(F)F)nc2ccc(-c3ccncc3)cc12 [GW630823]	6%
CNc1nccc(-c2c(-c3ccc(F)cc3)ncn2C2CCN(C)CC2)n1 [SB-222903]	0%
Nc1nc(-c2cccnc2)c(-c2ccnc3ccccc23)s1 [GW684083]	10%
O=C(Nc1ccccc1)Nc1ccc(Oc2ccc3nccn3n2)cc1	0%
CC(C)(C)c1ccc(-n2cnc3c(N)ncnc32)cc1 [SKF-97263]	6%
Cc1ccc(NC(=O)c2cccc(C#N)c2)cc1-c1ccc(C(=O)Nc2ccncc2)cc1 [GSK1398463]	23%
Cc1ccc(C)c(NC(=O)NCCNc2ccnc(Nc3ccc(F)cc3)n2)c1 [GSK1379878]	0%
Nc1nccc2scc(-c3ccc4c(c3)CCN4C(=O)Cc3cc(F)ccc3F)c12 [GSK2587663]	0%
